# Results reported in PubChem BioAssay (EPA / NIEHS).
# Where “and” joins values, the source holds several entries; their conditions need not be identical. Identical values can stand only once. Records with an inconclusive call do not appear. Calls of active or inactive are those of the source. The calls were made as follows, unless noted: active = hit-call score of the fitted dose curve at least 0.9, where 1 is the maximum; inconclusive = response in the unintended direction; inactive = score below 0.9.
# Experiments:
# [1] = molecular target: human CYP2B6, CYP2B6 (gene 1555) (UniProt P20813); assay: NVS_ADME_hCYP2B6: NovaScreen (NVS) CYP450-related Enzyme Activity (ADME) Assay for human CYP2B6 (AID 2283101)
# Procedure, shortened: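 Fluorescence-based enzyme activity of recombinant human CYP2B6, measured 1 h post-dose against acetonitrile vehicle baseline. Screened at a single concentration of 10 uM in duplicate before concentration-response follow-up.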
# [2] = molecular target: human CYP2C9, CYP2C9 (gene 1559) (UniProt P11712); assay: NVS_ADME_hCYP2C9: NovaScreen (NVS) CYP450-related Enzyme Activity (ADME) Assay for human CYP2C9 (AID 2283108)
# Procedure, shortened: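 Recombinant human CYP2C9 expressed in SF9 cells, fluorogenic substrate, fluorescence read 0.75 h after dosing. Chemicals first run in duplicate at 10 uM, with actives followed in concentration series; loss of signal versus acetonitrile baseline.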
# [3] = molecular target: Cytochrome P450 3A4 (Homo sapiens) (UniProt P08684); assay: NVS_ADME_hCYP3A4: NovaScreen (NVS) CYP450-related Enzyme Activity (ADME) Assay for human CYP3A4 (AID 2283110)
# Method: NVS_ADME_hCYP3A4 is a biochemical, single-readout assay that uses extracted gene-proteins from insect cells in a cell-free assay. Measurements were taken 0.33 hour after chemical dosing in a 96-well plate.NVS_ADME_hCYP3A4 is one of one assay component(s) measured or calculated from the NVS_ADME_hCYP3A4 assay. It is designed to make measurements of enzyme activity, a form of enzyme reporter, as detected with fluorescence intensity signals by Fluorescence technology.Data from the assay component NVS_ADME_hCYP3A4 was analyzed into 1 assay endpoint. This assay endpoint, NVS_ADME_hCYP3A4, was analyzed in the positive analysis fitting direction relative to Acetonitrile as the negative control and baseline of activity. Using a type of enzyme reporter, loss-of-signal activity can be used to understand changes in the enzymatic activity as they relate to the gene CYP3A4. Furthermore, this assay endpoint can be referred to as a primary readout, because this assay has produced multiple assay endpoints where this one serves a enzymatic activity function. To generalize the intended target to other relatable targets, this assay endpoint is annotated to the cyp intended target family, where the subfamily is xenobiotic metabolism.
# Binding assays used specific radioligands (tritiated, iodinated) with non-radioactive competitive displacement ligands in agonist or antagonist protocols (as indicated) and various reference compounds and inhibitors to titrate specific binding to receptors and transporters. Most enzyme assays (CYPs, kinases, phosphatases, proteases, HDACs) used recombinant protein and specific substrates (fluorescence mostly, some colorimetric and radioactive) and inhibitors, followed by a biochemical separation of substrate and product. All assays for the biochemical HTS were initially run in duplicate at a single concentration (10 uM for CYP450 assays and 25 uM for all others). […] Each assay was run with positive and negative controls, and concurrent controls on every plate. The follow-up (secondary) screen tested active chemical-pairs in concentration series, as well as a few additional assays not tested in the primary screen, some selected negative inactives, and several cases re-run in the concentration series for confirmatory purposes.
# [4] = molecular target: human CYP4F12, CYP4F12 (gene 66002) (UniProt Q9HCS2); assay: NVS_ADME_hCYP4F12: NovaScreen (NVS) CYP450-related Enzyme Activity (ADME) Assay for human CYP4F12 (AID 2283111)
# Procedure, shortened: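 Cell-free fluorescence assay of recombinant human CYP4F12 activity on a specific substrate, read 0.5 h after dosing. Primary screen in duplicate at 10 uM, then concentration series for actives; loss of signal fitted against acetonitrile negative control.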
# [5] = molecular target: Cytochrome P450 2C19 (Homo sapiens) (UniProt P33261); assay: NVS_ADME_hCYP2C19: NovaScreen (NVS) CYP450-related Enzyme Activity (ADME) Assay for human CYP2C19 (AID 2283113);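 as to AC50: potency for inhibition seen as loss of fluorescent signal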
# Procedure, shortened: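 Chemicals first screened in duplicate at 10 uM against recombinant human enzyme produced in insect cells; confirmed actives then run as concentration series. Fluorogenic substrate turnover read by fluorescence after 1 h, normalised to acetonitrile.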
# [6] = molecular target: human CYP1A2, CYP1A2 (gene 1544) (UniProt P05177); assay: NVS_ADME_hCYP1A2: NovaScreen (NVS) CYP450-related Enzyme Activity (ADME) Assay for human CYP1A2 (AID 2283102);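 also: fluorescence from turnover of a fluorogenic substrate by recombinant insect-cell CYP1A2; potency for inhibition since loss of fluorescence marks reduced CYP1A2 activity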
# Procedure, shortened: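 Compounds were tested at 10 uM in duplicate against recombinant CYP1A2 produced in insect cells. Enzyme activity was measured by fluorescence 0.5 h after dosing, with loss of signal versus acetonitrile control. Active compounds were re-tested in concentration series.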
# [7] = molecular target: human CYP2D6, CYP2D6 (gene 1565) (UniProt P10635); assay: NVS_ADME_hCYP2D6: NovaScreen (NVS) CYP450-related Enzyme Activity (ADME) Assay for human CYP2D6 (AID 2283107)
# Procedure, shortened: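 Compounds were first tested in duplicate at 10 uM against recombinant enzyme produced in insect cells, with substrate turnover measured by fluorescence after 1 hour. Decreased signal, referenced to acetonitrile vehicle, was taken as reduced enzyme activity. Active chemicals went on to concentration-response testing.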
# [8] = molecular target: rat CYP2A2, Cyp2a2 (gene 24895) (UniProt P15149); assay: NVS_ADME_rCYP2A2: NovaScreen (NVS) CYP450-related Enzyme Activity (ADME) Assay for rat CYP2A2 (AID 2283116)
# Procedure, shortened: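 Cell-free recombinant rat CYP2A2 activity with fluorogenic substrate, fluorescence read 0.2 h after dosing. Chemicals screened at 10 uM in duplicate, hits then run in concentration-response up to 20 uM; signal loss versus acetonitrile baseline.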
# rat CYP2B1, gene 24300 = assay: NVS_ADME_rCYP2B1: NovaScreen (NVS) CYP450-related Enzyme Activity (ADME) Assay for rat CYP2B1 (AID 2283117)
# Method: (§1) NVS_ADME_rCYP2B1 is a biochemical, single-readout assay that uses extracted gene-proteins in a cell-free assay. Measurements were taken 0.75 hour after chemical dosing in a 96-well plate.NVS_ADME_rCYP2B1 is one of one assay component(s) measured or calculated from the NVS_ADME_rCYP2B1 assay. It is designed to make measurements of enzyme activity, a form of enzyme reporter, as detected with fluorescence intensity signals by Fluorescence technology.Data from the assay component NVS_ADME_rCYP2B1 was analyzed into 1 assay endpoint. This assay endpoint, NVS_ADME_rCYP2B1, was analyzed in the positive analysis fitting direction relative to Acetonitrile as the negative control and baseline of activity. Using a type of enzyme reporter, loss-of-signal activity can be used to understand changes in the enzymatic activity as they relate to the gene Cyp2b1. Furthermore, this assay endpoint can be referred to as a primary readout, because this assay has produced multiple assay endpoints where this one serves a enzymatic activity function. To generalize the intended target to other relatable targets, this assay endpoint is annotated to the cyp intended target family, where the subfamily is xenobiotic metabolism. […]
# [9] = molecular target: human CYP2C8, CYP2C8 (gene 1558) (UniProt P10632); assay: NVS_ADME_hCYP2C8: NovaScreen (NVS) CYP450-related Enzyme Activity (ADME) Assay for human CYP2C8 (AID 2283104; active = hit-call score of the fitted dose curve at least 0.9, where 1 is the maximum; inactive = score below 0.9)
# Method: as §1, with “NVS_ADME_hCYP2C8” for “NVS_ADME_rCYP2B1”, “0.5” for “0.75”, “plate.NVS_ADME_hCYP2C8” for “plate.NVS_ADME_rCYP2B1”, “NVS_ADME_hCYP2C8,” for “NVS_ADME_rCYP2B1,”, “CYP2C8.” for “Cyp2b1.”
# Chain of human CYP2C9, CYP2C9 (gene 1559) (P11712 whole entry, looked up): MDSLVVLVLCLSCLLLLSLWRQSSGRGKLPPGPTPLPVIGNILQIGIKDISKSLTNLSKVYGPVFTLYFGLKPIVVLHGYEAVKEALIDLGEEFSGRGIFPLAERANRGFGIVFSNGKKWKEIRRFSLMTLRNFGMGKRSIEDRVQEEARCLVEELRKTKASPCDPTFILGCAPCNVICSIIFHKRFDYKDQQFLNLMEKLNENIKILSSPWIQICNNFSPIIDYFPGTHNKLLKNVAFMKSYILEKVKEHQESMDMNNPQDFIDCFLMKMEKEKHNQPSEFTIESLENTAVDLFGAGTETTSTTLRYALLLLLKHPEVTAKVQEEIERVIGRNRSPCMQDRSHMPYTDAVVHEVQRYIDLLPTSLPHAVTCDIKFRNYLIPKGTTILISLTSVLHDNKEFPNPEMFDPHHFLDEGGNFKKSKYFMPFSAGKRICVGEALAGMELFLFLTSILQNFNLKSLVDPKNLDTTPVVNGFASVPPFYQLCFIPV
# Chain of rat CYP2A2, Cyp2a2 (gene 24895) (P15149 whole entry, looked up): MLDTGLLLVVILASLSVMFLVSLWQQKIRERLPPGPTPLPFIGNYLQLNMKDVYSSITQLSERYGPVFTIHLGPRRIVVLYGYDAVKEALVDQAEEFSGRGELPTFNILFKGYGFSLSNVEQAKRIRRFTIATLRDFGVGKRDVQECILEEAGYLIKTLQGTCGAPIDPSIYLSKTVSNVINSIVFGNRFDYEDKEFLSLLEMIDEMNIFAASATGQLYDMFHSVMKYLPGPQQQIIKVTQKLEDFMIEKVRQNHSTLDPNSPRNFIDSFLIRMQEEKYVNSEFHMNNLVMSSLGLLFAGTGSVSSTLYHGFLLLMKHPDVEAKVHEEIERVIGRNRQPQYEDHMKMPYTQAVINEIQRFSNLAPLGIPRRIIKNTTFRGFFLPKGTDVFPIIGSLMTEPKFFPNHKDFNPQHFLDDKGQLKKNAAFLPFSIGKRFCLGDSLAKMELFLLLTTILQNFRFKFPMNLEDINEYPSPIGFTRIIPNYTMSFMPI
# Chain of human CYP2B6, CYP2B6 (gene 1555) (P20813 whole entry, looked up): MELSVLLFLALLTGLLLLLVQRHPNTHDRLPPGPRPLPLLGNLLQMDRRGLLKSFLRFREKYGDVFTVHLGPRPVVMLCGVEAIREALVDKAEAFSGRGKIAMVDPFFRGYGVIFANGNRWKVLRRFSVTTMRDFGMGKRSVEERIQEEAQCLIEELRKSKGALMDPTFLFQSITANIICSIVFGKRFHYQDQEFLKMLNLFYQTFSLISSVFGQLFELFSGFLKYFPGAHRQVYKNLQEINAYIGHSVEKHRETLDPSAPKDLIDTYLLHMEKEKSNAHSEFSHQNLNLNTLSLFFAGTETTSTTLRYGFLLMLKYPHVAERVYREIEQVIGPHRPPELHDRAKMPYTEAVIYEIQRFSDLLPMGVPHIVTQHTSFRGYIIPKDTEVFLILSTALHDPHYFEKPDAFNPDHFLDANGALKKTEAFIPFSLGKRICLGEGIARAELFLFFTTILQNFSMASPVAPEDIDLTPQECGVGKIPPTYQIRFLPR
# Chain of human CYP1A2, CYP1A2 (gene 1544) (P05177 whole entry, looked up): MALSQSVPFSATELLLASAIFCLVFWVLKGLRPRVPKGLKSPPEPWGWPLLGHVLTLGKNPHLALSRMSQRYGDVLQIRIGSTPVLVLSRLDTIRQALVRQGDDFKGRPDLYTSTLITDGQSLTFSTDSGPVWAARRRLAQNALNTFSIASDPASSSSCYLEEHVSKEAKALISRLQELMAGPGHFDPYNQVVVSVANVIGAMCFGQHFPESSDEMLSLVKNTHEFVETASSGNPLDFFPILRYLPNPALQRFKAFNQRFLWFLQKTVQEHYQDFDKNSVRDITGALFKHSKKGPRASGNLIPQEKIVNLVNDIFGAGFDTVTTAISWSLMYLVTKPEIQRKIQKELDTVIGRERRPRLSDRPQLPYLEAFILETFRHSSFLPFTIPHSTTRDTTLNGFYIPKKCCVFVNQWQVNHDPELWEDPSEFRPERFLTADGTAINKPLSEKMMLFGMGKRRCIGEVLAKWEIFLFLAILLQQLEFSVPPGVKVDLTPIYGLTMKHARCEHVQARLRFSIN
# Chain of human CYP4F12, CYP4F12 (gene 66002) (Q9HCS2 whole entry, looked up): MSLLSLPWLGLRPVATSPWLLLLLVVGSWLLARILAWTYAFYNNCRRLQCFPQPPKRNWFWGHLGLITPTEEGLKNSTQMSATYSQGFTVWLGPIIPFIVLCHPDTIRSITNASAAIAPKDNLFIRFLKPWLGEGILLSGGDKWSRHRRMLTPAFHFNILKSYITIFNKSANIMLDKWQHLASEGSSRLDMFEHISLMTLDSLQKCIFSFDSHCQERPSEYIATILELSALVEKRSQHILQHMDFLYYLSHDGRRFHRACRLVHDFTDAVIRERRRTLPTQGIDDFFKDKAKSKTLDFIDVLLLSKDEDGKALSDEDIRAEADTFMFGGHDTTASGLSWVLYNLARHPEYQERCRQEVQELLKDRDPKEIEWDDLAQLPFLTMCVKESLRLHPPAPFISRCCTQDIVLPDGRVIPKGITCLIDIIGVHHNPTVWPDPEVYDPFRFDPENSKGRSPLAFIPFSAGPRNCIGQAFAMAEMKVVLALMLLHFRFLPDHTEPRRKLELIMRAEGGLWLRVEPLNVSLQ
# Chain of human CYP2D6, CYP2D6 (gene 1565) (P10635 whole entry, looked up): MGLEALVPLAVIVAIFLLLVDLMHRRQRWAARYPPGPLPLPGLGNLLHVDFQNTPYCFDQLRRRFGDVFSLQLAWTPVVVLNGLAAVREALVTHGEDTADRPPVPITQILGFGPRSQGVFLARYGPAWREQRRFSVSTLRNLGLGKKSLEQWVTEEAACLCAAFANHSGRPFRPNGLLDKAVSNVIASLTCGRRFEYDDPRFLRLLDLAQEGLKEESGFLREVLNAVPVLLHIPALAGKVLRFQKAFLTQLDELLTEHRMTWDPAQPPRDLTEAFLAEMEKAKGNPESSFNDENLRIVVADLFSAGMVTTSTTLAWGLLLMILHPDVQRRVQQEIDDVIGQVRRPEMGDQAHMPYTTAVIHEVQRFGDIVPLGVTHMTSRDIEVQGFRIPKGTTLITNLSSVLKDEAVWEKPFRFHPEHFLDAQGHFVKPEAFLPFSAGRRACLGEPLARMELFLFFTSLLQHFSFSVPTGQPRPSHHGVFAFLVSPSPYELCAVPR
# Chain of Cytochrome P450 3A4 (Homo sapiens) (P08684 whole entry, looked up): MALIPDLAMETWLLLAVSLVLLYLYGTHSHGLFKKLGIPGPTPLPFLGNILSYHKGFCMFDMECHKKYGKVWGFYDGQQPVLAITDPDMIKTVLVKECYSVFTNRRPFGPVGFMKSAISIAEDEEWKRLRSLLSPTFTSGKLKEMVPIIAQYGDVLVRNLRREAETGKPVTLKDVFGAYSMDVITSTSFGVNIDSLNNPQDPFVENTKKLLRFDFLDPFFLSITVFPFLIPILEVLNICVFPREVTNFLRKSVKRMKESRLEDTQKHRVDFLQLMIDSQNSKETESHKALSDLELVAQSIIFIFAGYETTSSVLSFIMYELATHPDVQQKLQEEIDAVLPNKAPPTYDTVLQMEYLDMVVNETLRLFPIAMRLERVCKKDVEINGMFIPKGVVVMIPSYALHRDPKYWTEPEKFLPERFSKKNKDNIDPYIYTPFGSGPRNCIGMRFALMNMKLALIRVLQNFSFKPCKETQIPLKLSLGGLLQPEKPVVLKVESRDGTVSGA
# Chain of human CYP2C8, CYP2C8 (gene 1558) (P10632 whole entry, looked up): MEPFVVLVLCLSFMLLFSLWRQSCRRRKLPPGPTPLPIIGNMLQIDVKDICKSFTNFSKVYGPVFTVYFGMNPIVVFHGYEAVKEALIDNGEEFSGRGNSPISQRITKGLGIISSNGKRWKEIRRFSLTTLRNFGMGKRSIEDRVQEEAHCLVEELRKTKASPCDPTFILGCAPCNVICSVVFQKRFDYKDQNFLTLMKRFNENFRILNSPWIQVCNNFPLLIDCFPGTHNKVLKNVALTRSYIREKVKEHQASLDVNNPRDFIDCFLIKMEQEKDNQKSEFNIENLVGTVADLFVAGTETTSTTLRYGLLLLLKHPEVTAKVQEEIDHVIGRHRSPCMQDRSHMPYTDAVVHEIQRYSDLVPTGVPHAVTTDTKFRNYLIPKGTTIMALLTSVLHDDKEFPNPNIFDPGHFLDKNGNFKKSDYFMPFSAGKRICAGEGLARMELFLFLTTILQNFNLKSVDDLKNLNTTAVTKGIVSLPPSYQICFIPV
structure (smiles),measurement,setting,value
Oc1ccc(C(c2ccc(O)cc2)(C(F)(F)F)C(F)(F)F)cc1,AC50,[1],4.71 µM (active)
same,AC50,[2],0.406 µM (active)
same,AC50,[3],7.65 µM (active)
same,AC50,[4],3.97 µM (active)
same,AC50,[5],0.145 µM (active)
CC(C)C(=O)OCC(C)(C)C(OC(=O)C(C)C)C(C)C (stereo unspecified),AC50,[4],6.26 µM (active)
O=S(=O)(O)C(F)(F)C(F)(F)C(F)(F)C(F)(F)C(F)(F)C(F)(F)F,AC50,[6],9.34 µM (active)
same,AC50,[2],0.0791 µM (active)
O=C(O)C(F)(F)C(F)(F)C(F)(F)C(F)(F)C(F)(F)C(F)(F)C(F)(F)C(F)(F)F,AC50,[2],0.643 µM (active)
CCNc1nc(NC(C)C)nc(SC)n1,AC50,[6],4.92 µM (active)
same,AC50,[5],4.91 µM (active)
CCC(C)(c1ccc(O)cc1)c1ccc(O)cc1,AC50,[1],4.81 µM (active)
same,AC50,[2],6.47 µM (active)
same,outcome,[3],inactive
same,AC50,[5],4.4 µM (active)
CCCCCCCCCC[N+](C)(C)CCCCCCCCCC,AC50,[6],14.3 µM (active)
same,AC50,[7],1.38 µM (active)
same,AC50,[3],9.61 µM (active)
same,AC50,[5],6.37 µM (active)
CC(c1ccc(O)cc1)(c1ccc(O)cc1)c1ccc(O)cc1,AC50,[5],1.73 µM (active)
Cc1cccc(C)c1N,outcome,[3],inactive
CC(C)(O)C(=O)Nc1ccc([N+](=O)[O-])c(C(F)(F)F)c1,AC50,[6],3.38 µM (active)
same,outcome,[2],inactive
same,AC50,[5],3.49 µM (active)
ClC(Cl)=C(c1ccc(Cl)cc1)c1ccc(Cl)cc1,outcome,[1],inactive
same,outcome,[5],inactive
same,outcome,[8],inactive
same,outcome,"rat CYP2B1, gene 24300",inactive
Cc1ccc(O)c(C)c1,outcome,[4],inactive
CCC(C)c1cc([N+](=O)[O-])cc([N+](=O)[O-])c1O (stereo unspecified),AC50,[5],15.2 µM (active)
Cc1cc2c3c(c1)C(c1ccccc1)=N[C@@H](NC(=O)c1ccncc1)C(=O)N3CC2,outcome,[3],inactive
CC(C)(c1ccccc1)c1ccc(O)cc1,AC50,[1],7.47 µM (active)
same,outcome,[7],inactive
same,AC50,[2],10 µM (active)
same,outcome,[3],inactive
ClC1=C(Cl)[C@]2(Cl)[C@@H]3[C@@H]4C[C@@H]([C@H]5O[C@@H]45)[C@@H]3[C@@]1(Cl)C2(Cl)Cl,AC50,[1],3.88 µM (active)
same,AC50,[5],3.57 µM (active)
COc1ccc(O)c(C(C)(C)C)c1,outcome,[1],inactive
same,AC50,[2],10 µM (active)
same,AC50,[5],12.1 µM (active)
NS(=O)(=O)C(F)(F)C(F)(F)C(F)(F)C(F)(F)C(F)(F)C(F)(F)C(F)(F)C(F)(F)F,AC50,[2],1.97 µM (active)
CCOC(=O)C(O)(c1ccc(Cl)cc1)c1ccc(Cl)cc1,AC50,[5],0.596 µM (active)
CO/C=C(/C(=O)OC)c1ccccc1COc1cccc(C(F)(F)F)n1,outcome,[7],inactive
same,AC50,[2],6.85 µM (active)
same,AC50,[5],1 µM (active)
CC#Cc1cc(C)nc(Nc2ccccc2)n1,AC50,[6],1.96 µM (active)
ClC1=C(Cl)[C@]2(Cl)[C@@H]3[C@H]4C[C@H]([C@@H]5O[C@H]45)[C@@H]3[C@@]1(Cl)C2(Cl)Cl,AC50,[1],4.45 µM (active)
CN(C)CCO,outcome,[5],inactive
Nc1ccc(-c2ccc(N)cc2)cc1,AC50,[2],10 µM (active)
same,AC50,[5],8.09 µM (active)
CCC(C)(CC)c1cc(NC(=O)c2c(OC)cccc2OC)on1,outcome,[9],inactive
same,AC50,[2],2.79 µM (active)
same,AC50,[5],5.05 µM (active)
C[C@]12CCC(=O)C=C1CC[C@@H]1[C@@H]2CC[C@@]2(C)[C@H]1CC[C@]2(C)O,AC50,[5],9.15 µM (active)
same,AC50,[8],5.45 µM (active)
C[C@]12CCC(=O)C=C1CC[C@@H]1[C@@H]2CC[C@]2(C)C(=O)CC[C@@H]12,AC50,[5],10 µM (active) and 6.19 µM (active) and 5.77 µM (active)
same,AC50,[8],1.52 µM (active)
Oc1c(Cl)c(Cl)c(Cl)c(Cl)c1Cl,outcome,[1],inactive
O=C(N[C@H]1CN2CCC1CC2)c1cc2ccoc2cn1,AC50,[7],2.09 µM (active)
O=C(O)C(F)(F)C(F)(F)C(F)(F)C(F)(F)C(F)(F)C(F)(F)C(F)(F)C(F)(F)C(F)(F)F,AC50,[2],1.12 µM (active)
ClC1=C(Cl)[C@]2(Cl)[C@@H]3[C@@H](Cl)[C@H]4O[C@H]4[C@@H]3C1(Cl)C2(Cl)Cl,AC50,[1],7.84 µM (active)
